Measurements: PubChem BioAssay (NCI)
Compounds without any hit were thinned out: in the full panel of roughly 83,000, 20% have a hit.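 Assay: single dose, 48 h. Readout: percent growth (0 = no net growth; negative = cell death). Active: <10.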 Values without a mark were called inactive. Activity calls are given as the source filed them.

These molecules were tested on HCT-116 colon (assay: NCI-60 one-dose screen, 48 h (100 = growth as untreated, 0 = no growth, -100 = all killed)). Conditions: 10 µM unless noted.

Row | SMILES | growth
1 | CCNC(=O)OCCc1c2ccccc2nc2ccccc12 | 94.1%
2 | CCCCn1cnc2c(=O)[nH]cnc21 | 107%
3 | Cc1cc(CC(=O)NCCO)n(CCO)c(=O)c1 | 97.5%
4 | CCCCCCCCCCC(=O)CCCCCCCCCC | 94.9%
5 | NC(=S)c1c(N)n(C2OC(CO)C(O)C2O)c2ncnc(N)c12 (configuration not stated) | 5.32% (active)
6 | NC(=S)N/N=C/c1ccc(OC(=O)COc2ccccc2)cn1 | 39.3%
7 | CCOC(=O)CNC(=O)Sc1ccc(C(C)(C)C)cc1 | 98.6%
8 | c1ccc(Nc2ccccn2)nc1 | 99.8%
9 | C[n+]1c(/C=C\C=C\N2CCCCC2)sc2ccccc21 | -24.5% (active)
10 | CCC(=O)C1C(=O)c2ccccc2C1=O | 107%
11 | Cc1cc(NC(=O)c2ccccc2)c(Cl)cc1N | 103%
12 | O=C1C=C[C@H](O)[C@@]2(CO)O[C@@H]12 | 19.9%
13 | Oc1cc(O)c2c(c1)O[C@H](c1ccc(O)c(O)c1)[C@@H](O)C2 | 109%
14 | C(=C\c1ccncc1)/c1ccncc1 | 115%
15 | CCOC(=O)c1cc(C)[nH]c(=O)c1C#N | 99.9%
16 | NC(CCl)=NCC12CC3CC(CC(C3)C1)C2 | -69.2% (active)
17 | COC1=C(OC)C(=O)C(SC/C=C(\C)CCCC(C)CCCC(C)CCCC(C)C)=CC1=O (configuration not stated) | 9.93% (active)
18 | COc1ccc(Br)c2c1C(=O)CC2 | 108%
19 | N#C/C(=C\c1ccc(C#N)cc1)C(=O)c1ccccc1 | 97.8%
20 | CN1CCCN(C(c2ccccc2)c2ccc(Cl)cc2)CC1 (configuration not stated) | 96.9%

Each molecule was assayed on HCC-2998 colon in the same assay as above. Conditions: 10 µM unless noted.

Row | SMILES | growth
21 | CCOC(=O)/C(C#N)=C\c1c[nH]c2ccccc12 | 108%
22 | CC(=O)N(C)N=Nc1ccc(C)cc1 | 91.5%
23 | COc1cc(C(=O)N2CCN(c3ccccc3)CC2)c2ccccc2n1 | -20.3% (active)
24 | CCOC(=O)c1ccc(NC(=O)Nc2nccs2)cc1 | -27.7% (active)
25 | O=c1n(CC2CO2)c(=O)n(CC2CO2)n1CC1CO1 (configuration not stated) | 75.2%
26 | CCCCCCCCCCCCSC1=C(Cl)C(=O)C(OC)=C(OC)C1=O | 4.65% (active)
27 | Cc1ccc(N2C(=O)c3cccc4c(N)c(S(=O)(=O)O)cc(c34)C2=O)cc1 | 104%
28 | S=C=Nc1ccc2ccccc2c1 | 95.7%
29 | O=C1C=C(c2ccccc2)C(O)(c2ccccc2)C1 (configuration not stated) | 122%
30 | Cc1cc(C)cc(OCC(=O)O)c1 | 102%
31 | Cc1cccc(C)c1NC(=S)/N=C\c1c(O)[nH]c(=O)[nH]c1=O | 102%
32 | NNC(=O)N/N=C1\C(=O)N(c2nccs2)C(=O)C(=O)C1c1nc2ccccc2s1 (configuration not stated) | 93.2%
33 | O=[N+]([O-])c1c(O)c(CNCCCO)cc(CNCCCO)c1O | 106%
34 | O=C1Nc2ccccc2/C1=C\c1ccccc1O | 94.5%
35 | CN(C)c1ccc2c(N(C)C)cc(N(C)C)nc2c1 | 118%
36 | Cc1cccc(-[n+]2noc(N)n2)c1 | 79%
37 | O=S(Cc1ccccc1)/C(=C/NC(=S)Nc1cc(Cl)ccc1Cl)c1ccccc1 (configuration not stated) | 103%
38 | CCNC(=O)OCCc1c2ccccc2nc2ccccc12 | 110%

Row | SMILES | growth
39 | CCCCn1cnc2c(=O)[nH]cnc21 | 117%
40 | Cc1cc(CC(=O)NCCO)n(CCO)c(=O)c1 | 103%
41 | CCCCCCCCCCC(=O)CCCCCCCCCC | 94.4%
42 | NC(=S)c1c(N)n(C2OC(CO)C(O)C2O)c2ncnc(N)c12 (configuration not stated) | 3.23% (active)
43 | NC(=S)N/N=C/c1ccc(OC(=O)COc2ccccc2)cn1 | 31%
44 | CCOC(=O)CNC(=O)Sc1ccc(C(C)(C)C)cc1 | 110%
45 | C[n+]1c(/C=C\C=C\N2CCCCC2)sc2ccccc21 | 14%
46 | CCC(=O)C1C(=O)c2ccccc2C1=O | 106%
47 | Cc1cc(NC(=O)c2ccccc2)c(Cl)cc1N | 102%
48 | O=C1C=C[C@H](O)[C@@]2(CO)O[C@@H]12 | 104%
49 | Oc1cc(O)c2c(c1)O[C@H](c1ccc(O)c(O)c1)[C@@H](O)C2 | 108%
50 | C(=C\c1ccncc1)/c1ccncc1 | 99.3%
51 | NC(CCl)=NCC12CC3CC(CC(C3)C1)C2 | -17.9% (active)
52 | COC1=C(OC)C(=O)C(SC/C=C(\C)CCCC(C)CCCC(C)CCCC(C)C)=CC1=O (configuration not stated) | -4.48% (active)
53 | COc1ccc(Br)c2c1C(=O)CC2 | 113%
54 | N#C/C(=C\c1ccc(C#N)cc1)C(=O)c1ccccc1 | 104%
55 | CN1CCCN(C(c2ccccc2)c2ccc(Cl)cc2)CC1 (configuration not stated) | 98.9%

The molecules below were run on KM12 colon in the same assay as above. Conditions: 10 µM unless noted.

Row | SMILES | growth
56 | CCOC(=O)/C(C#N)=C\c1c[nH]c2ccccc12 | 109%
57 | CC(=O)N(C)N=Nc1ccc(C)cc1 | 118%
58 | COc1cc(C(=O)N2CCN(c3ccccc3)CC2)c2ccccc2n1 | 2.35% (active)
59 | CCOC(=O)c1ccc(NC(=O)Nc2nccs2)cc1 | -33.3% (active)
60 | O=c1n(CC2CO2)c(=O)n(CC2CO2)n1CC1CO1 (configuration not stated) | 84.4%
61 | CCCCCCCCCCCCSC1=C(Cl)C(=O)C(OC)=C(OC)C1=O | 24.4%
62 | Cc1ccc(N2C(=O)c3cccc4c(N)c(S(=O)(=O)O)cc(c34)C2=O)cc1 | 99.3%
63 | S=C=Nc1ccc2ccccc2c1 | 104%
64 | Oc1cccnc1CN1CCCC1 | 113%
65 | O=C1C=C(c2ccccc2)C(O)(c2ccccc2)C1 (configuration not stated) | 107%
66 | Cc1cc(C)cc(OCC(=O)O)c1 | 110%
67 | Cc1cccc(C)c1NC(=S)/N=C\c1c(O)[nH]c(=O)[nH]c1=O | 103%
68 | NNC(=O)N/N=C1\C(=O)N(c2nccs2)C(=O)C(=O)C1c1nc2ccccc2s1 (configuration not stated) | 100%
69 | O=[N+]([O-])c1c(O)c(CNCCCO)cc(CNCCCO)c1O | 138%
70 | O=C1Nc2ccccc2/C1=C\c1ccccc1O | 82.3%
71 | CN(C)c1ccc2c(N(C)C)cc(N(C)C)nc2c1 | 78.3%
72 | Cc1cccc(-[n+]2noc(N)n2)c1 | 70.2%
73 | O=S(Cc1ccccc1)/C(=C/NC(=S)Nc1cc(Cl)ccc1Cl)c1ccccc1 (configuration not stated) | 100%
74 | CCNC(=O)OCCc1c2ccccc2nc2ccccc12 | 114%

Row | SMILES | growth
75 | CCCCn1cnc2c(=O)[nH]cnc21 | 132%
76 | Cc1cc(CC(=O)NCCO)n(CCO)c(=O)c1 | 107%
77 | CCCCCCCCCCC(=O)CCCCCCCCCC | 104%
78 | NC(=S)c1c(N)n(C2OC(CO)C(O)C2O)c2ncnc(N)c12 (configuration not stated) | -6.52% (active)
79 | NC(=S)N/N=C/c1ccc(OC(=O)COc2ccccc2)cn1 | 62.4%
80 | CCOC(=O)CNC(=O)Sc1ccc(C(C)(C)C)cc1 | 102%
81 | c1ccc(Nc2ccccn2)nc1 | 116%
82 | C[n+]1c(/C=C\C=C\N2CCCCC2)sc2ccccc21 | -11% (active)
83 | CCC(=O)C1C(=O)c2ccccc2C1=O | 105%
84 | Cc1cc(NC(=O)c2ccccc2)c(Cl)cc1N | 106%
85 | O=C1C=C[C@H](O)[C@@]2(CO)O[C@@H]12 | 98.4%
86 | C(=C\c1ccncc1)/c1ccncc1 | 112%
87 | CCOC(=O)c1cc(C)[nH]c(=O)c1C#N | 103%
88 | NC(CCl)=NCC12CC3CC(CC(C3)C1)C2 | -31.6% (active)
89 | COC1=C(OC)C(=O)C(SC/C=C(\C)CCCC(C)CCCC(C)CCCC(C)C)=CC1=O (configuration not stated) | 11.6%
90 | COc1ccc(Br)c2c1C(=O)CC2 | 117%
91 | N#C/C(=C\c1ccc(C#N)cc1)C(=O)c1ccccc1 | 107%
92 | CN1CCCN(C(c2ccccc2)c2ccc(Cl)cc2)CC1 (configuration not stated) | 101%
